Assay outcomes deposited in PubChem BioAssay by Center for Chemical Genomics, University of Michigan.
Dicer processing: inhibitors of Dicer pre-microRNA processing, primary screen, biochemical, cat-ELCCA, chemiluminescence | Endoribonuclease Dicer (Homo sapiens), Q9UPY3 | z-score at 25 µM | AID 1347074, 2019 | cat-ELCCA pre-miR-21 Dicer processing; stronger effect = higher value | hit rate 6% among 47,000; in the data active = z-score above about 3, passing the limit was not always enough;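 note: higher signal means more uncleaved substrate so more Dicer inhibition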
Target sequence (Q9UPY3 whole entry, looked up): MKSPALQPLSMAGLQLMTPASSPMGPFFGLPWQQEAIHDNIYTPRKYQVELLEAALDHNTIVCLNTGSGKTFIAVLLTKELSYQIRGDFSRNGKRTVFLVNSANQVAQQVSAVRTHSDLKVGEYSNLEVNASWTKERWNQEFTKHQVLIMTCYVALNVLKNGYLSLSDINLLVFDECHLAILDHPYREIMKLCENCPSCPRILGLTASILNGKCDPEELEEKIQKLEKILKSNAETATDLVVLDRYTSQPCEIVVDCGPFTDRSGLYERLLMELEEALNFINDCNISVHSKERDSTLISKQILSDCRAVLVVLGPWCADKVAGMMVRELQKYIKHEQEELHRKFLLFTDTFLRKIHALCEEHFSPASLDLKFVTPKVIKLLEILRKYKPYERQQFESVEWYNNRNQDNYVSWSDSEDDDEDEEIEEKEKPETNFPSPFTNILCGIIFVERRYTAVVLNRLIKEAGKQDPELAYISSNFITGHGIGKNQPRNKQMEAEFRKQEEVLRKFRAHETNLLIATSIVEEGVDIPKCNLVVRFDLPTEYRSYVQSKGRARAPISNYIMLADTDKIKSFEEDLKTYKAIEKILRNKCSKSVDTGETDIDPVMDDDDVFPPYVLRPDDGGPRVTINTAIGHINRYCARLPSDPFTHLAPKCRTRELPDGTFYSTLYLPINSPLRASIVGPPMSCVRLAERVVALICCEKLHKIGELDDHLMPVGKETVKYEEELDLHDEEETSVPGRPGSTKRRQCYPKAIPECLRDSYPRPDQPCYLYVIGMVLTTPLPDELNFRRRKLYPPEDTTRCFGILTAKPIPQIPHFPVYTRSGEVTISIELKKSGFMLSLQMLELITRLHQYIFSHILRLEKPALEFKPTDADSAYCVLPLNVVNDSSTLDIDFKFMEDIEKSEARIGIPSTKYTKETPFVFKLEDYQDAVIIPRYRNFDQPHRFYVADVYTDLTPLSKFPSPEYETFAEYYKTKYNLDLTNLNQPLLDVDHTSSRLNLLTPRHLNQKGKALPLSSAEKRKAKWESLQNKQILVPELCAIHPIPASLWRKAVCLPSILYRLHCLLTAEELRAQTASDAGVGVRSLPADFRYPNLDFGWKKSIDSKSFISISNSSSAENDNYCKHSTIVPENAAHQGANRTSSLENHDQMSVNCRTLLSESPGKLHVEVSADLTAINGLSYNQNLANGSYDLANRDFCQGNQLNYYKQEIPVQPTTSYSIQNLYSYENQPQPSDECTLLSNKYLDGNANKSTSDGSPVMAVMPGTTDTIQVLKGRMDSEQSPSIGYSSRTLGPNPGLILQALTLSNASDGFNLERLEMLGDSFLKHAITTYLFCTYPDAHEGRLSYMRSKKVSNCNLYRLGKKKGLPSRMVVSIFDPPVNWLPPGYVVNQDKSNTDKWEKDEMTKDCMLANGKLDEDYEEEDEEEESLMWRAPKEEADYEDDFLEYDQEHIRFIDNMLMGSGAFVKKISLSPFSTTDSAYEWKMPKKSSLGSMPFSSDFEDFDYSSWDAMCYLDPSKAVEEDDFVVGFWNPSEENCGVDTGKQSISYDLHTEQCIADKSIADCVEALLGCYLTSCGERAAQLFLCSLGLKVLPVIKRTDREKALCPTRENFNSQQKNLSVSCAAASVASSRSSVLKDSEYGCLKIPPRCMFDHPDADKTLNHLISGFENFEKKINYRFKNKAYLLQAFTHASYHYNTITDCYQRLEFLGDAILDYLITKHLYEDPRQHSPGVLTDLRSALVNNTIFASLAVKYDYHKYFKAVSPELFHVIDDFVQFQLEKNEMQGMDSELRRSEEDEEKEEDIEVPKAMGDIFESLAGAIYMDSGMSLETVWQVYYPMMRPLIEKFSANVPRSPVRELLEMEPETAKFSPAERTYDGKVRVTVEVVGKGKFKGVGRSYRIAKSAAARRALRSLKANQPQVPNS
Large screens that a line does not name were inactive. This is one part of a sample in which hits are shown more often than they occur.

CCn1c(SC)nc2ccccc2c1=O	none
CCCOc1ccc(C2C(C(=O)OC)=C(C)NC3=C2C(=O)CC(c2ccc(OC)cc2)C3)cc1 (centres undefined)	none
COc1ccc(/C=N/NC(=O)c2nn(-c3ccc(C(C)(C)C)cc3)c(=O)c(C#N)c2C)cc1	none
COc1ccc(N2C(=O)CC(Sc3nc(C)c4ccccc4n3)C2=O)cc1 (centres undefined)	none
CCOC(=O)N/N=C(\C)c1ccc(/C(C)=N/NC(=O)OCC)cc1	none
Cc1ccc(C)c(CSc2nc(C3CCCCC3)c(C#N)c(=O)[nH]2)c1	Dicer processing 4.3
C#CC(C)(C)NC(=O)c1ccc(-c2ccc(CC)cc2)cc1	none
Cc1ccc(-c2nnnn2-c2ccccc2C(F)(F)F)cc1	none
CCOC(=O)/C(C#N)=C/c1ccccc1	none
O=C(NCCc1ccncc1)NC(=O)c1c(Cl)cccc1Cl	none
Cc1ccc(C(=O)OCCSc2ccc(C(F)(F)F)cn2)cc1	none
CO/C(N)=N/C(=S)Nc1ccccc1	none
NNC(=S)Nc1cccc(Cl)c1Cl	Dicer processing 4.3
O=C(Nc1ccc(Cl)cc1)NN1CC(=O)N(c2ccccc2F)CC1=O	Dicer processing 4.9
Cc1ccc2c(c1)C(=O)OC1(O)C3C4C=CC(C4)C3C(=O)N21 (centres undefined)	none
CCn1c(SCC(=O)c2c[nH]c3ccccc23)nnc1-c1ccco1	Dicer processing 3.4
CCCCSC1=C(C#N)C(=O)NC(CCC)S1 (centres undefined)	Dicer processing 5.4
O=C(O)CN1C(=O)Nc2ccc(Br)cc2C1c1ccccc1 (centres undefined)	none
c1ccc(-c2csc(NN=C3C4CC5CC(C4)CC3C5)n2)cc1	none
Cc1ccc2nc(NCCO)[nH]c2c1	none
Cc1nc2ccc(Br)cc2c(C(=O)O)c1I	none
COc1ccc(C2/C(=C(\O)c3ccc(F)cc3)C(=O)C(=O)N2CCCN(C)C)cc1OC (centres undefined)	none
COc1c(NC(=O)N2CCCCC2)csc1Cl	none
Cc1ccc(-c2nc3n(n2)C(=O)CC(c2ccc4c(c2)OCO4)S3)cc1 (centres undefined)	none
Clc1ccccc1/C=N/Nc1nc(-c2ccccc2)cs1	none
COc1ccc(S(=O)(=O)N2CCCN(S(=O)(=O)c3ccc(OC)cc3C)CC2)c(C)c1	Dicer processing 3
Cc1cc(C)cc(CC(C(=O)O)C(C)C(=O)O)c1 (centres undefined)	none
CC(=NCc1cccc(CN=C(C)c2ccccc2O)c1)c1ccccc1O	none
Cc1cccc(Cl)c1S(=O)(=O)NNC(=O)Cn1nnc(-c2cccc(Cl)c2Cl)n1	none
CCCCCCC#Cc1cncc(C(=O)NN)c1	none
Cn1c(=O)c(/C=C/c2ccccc2)nc2ccccc21	none
COc1ccc(-c2cc(C(F)(F)F)n3nc(N)nc3n2)cc1	none
O=C1CSC(=O)N1C(c1ccccc1)(c1ccccc1)c1ccccc1	Dicer processing 4.5
Cc1cc(Nc2ccccc2Cl)c2ccccc2n1	none
CCOC(=O)c1sc(-c2ccc(C(F)(F)F)cc2)nc1O	none
CCCc1nc(-c2ccccn2)[nH]c(=O)c1CC1CC1	none
Cc1ccc(-c2nc3ccccc3o2)cc1N	none
O=C(Oc1ccc(Cl)c2cccnc12)N1CCCC1	none
COc1ccc(-c2nc3n(n2)C(c2cccc(OC)c2OC)C2=C(CC(C)(C)CC2=O)N3)cc1 (centres undefined)	none
Cc1ccc(CSc2nnc(-c3ccc(C(F)(F)F)cn3)s2)cc1	none
COC(=O)c1ccc(Cn2c(C)cc(C)[n+]2C)o1	none
CN(C)/C=C/C(=O)c1csc2ccccc12	Dicer processing 3.53
O=[N+]([O-])c1ccc(OCc2ccccc2)cc1/C=C\N1CCCC1	Dicer processing 3.01
COC(=O)c1sc(N2C(=O)C(=O)/C(=C(/O)c3ccc(Cl)cc3)C2c2ccc(C)cc2)nc1C (centres undefined)	none
CCOC(=O)NC(=S)Nc1ccc(F)cc1	Dicer processing 6.7
COc1ccc(-c2nc(-c3cc4cc(C)ccc4[nH]c3=O)no2)cc1OC	none
CC(C)(C)c1ccc(OCC(O)Cn2c(CO)nc3ccccc32)cc1 (centres undefined)	none
CCCC(=O)c1c[nH]c2ccccc12	none
CN(C)/C=N/C(=S)Nc1cccc(C(F)(F)F)c1	Dicer processing 4.9
Cc1ccc2c(c1)C(C)(c1ccccc1)CC(C)(C)N2C(=O)CSc1nncn1C (centres undefined)	Dicer processing 5.6
Nc1cc(=O)[nH]c(=O)n1-c1ccccc1	none
O=C(Nc1cccc(O)c1)C1CC(c2cccc(Br)c2)=NO1 (centres undefined)	none
Cc1ccc(-c2cc3nccc(-c4cc(F)ccc4O)n3n2)cc1	none
NC(=O)Cc1nc(-c2ccc(Br)cc2)cs1	Dicer processing 3.2
COc1cccc2c1OC(c1ccccc1)N1N=C(c3ccccc3O)CC21 (centres undefined)	none
